Test results: PubChem BioAssay (NCATS)
Records with an inconclusive call do not appear. Calls of active or inactive are those of the source. Unless noted, calls come from the whole dose curve; as a rule, active = well fitted curve in the direction sought with a large enough effect; inconclusive = small, poorly fitted or top-dose-only effect, or another doubt; inactive = no such curve, though single readings can be large; an effect the other way counts as inactive or inconclusive.

Tests used:
[1] = target: Furin (Homo sapiens) (UniProt P09958); assay: Furin counterscreen qHTS for Zika virus inhibitors (AID 1347149); note: nearly all actives have a fitted effect of over 70% in size; note: potency is the fitted concentration of half-maximal effect;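 for activity change, negative = inhibition: purified recombinant full-length human furin enzyme at 5 nM; fluorescence gain from furin cutting a BOC-RVRR-AMC peptide substrate over 15 min; top concentration of the series differs between compounds; plate controls were no-inhibitor control for no effect and no-enzyme control for full effect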
Furin (Homo sapiens), sequence (P09958 whole entry, looked up): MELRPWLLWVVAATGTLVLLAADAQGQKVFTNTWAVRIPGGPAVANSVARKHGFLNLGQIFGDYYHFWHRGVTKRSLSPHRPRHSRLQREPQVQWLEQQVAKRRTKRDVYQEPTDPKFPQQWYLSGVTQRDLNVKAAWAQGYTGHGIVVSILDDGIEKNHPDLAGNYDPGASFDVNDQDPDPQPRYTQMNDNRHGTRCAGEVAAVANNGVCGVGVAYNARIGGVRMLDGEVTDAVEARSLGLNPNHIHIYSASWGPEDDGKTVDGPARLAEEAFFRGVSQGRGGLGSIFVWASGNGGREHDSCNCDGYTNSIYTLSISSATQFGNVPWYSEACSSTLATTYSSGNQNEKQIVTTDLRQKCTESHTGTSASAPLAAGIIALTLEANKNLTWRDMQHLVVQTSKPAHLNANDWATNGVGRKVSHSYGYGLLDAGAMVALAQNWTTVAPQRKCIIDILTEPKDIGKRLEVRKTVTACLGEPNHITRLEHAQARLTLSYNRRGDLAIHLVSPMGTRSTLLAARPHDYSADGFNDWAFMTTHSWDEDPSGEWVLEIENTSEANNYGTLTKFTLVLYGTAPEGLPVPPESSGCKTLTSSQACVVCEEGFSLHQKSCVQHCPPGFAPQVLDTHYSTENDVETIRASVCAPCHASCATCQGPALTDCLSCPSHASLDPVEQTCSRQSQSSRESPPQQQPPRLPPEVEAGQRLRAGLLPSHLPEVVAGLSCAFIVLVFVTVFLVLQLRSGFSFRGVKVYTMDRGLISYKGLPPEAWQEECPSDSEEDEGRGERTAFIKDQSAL
Method in brief: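 Counterscreen measures cleavage of 2 microM BOC-RVRR-AMC, below its ~15 microM Km, by 5 nM full-length human furin at pH 7.0 after a 15-min compound preincubation. Inhibition derives from the 15-min fluorescence increase at 37C.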

[2] = Confirmatory screen GU Rhodamine qHTS for Zika virus inhibitors qHTS (AID 1347157); note: nearly all actives have a fitted effect of over 70% in size; note: potency is the fitted concentration of half-maximal effect;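 for activity change, negative = inhibition: plate controls were no-inhibitor wells for no effect and no-enzyme wells for full effect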
Method in brief: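 Percent inhibition derives from the 15-min fluorescence change (ex 480, em 540 nm), normalized to no-enzyme and no-inhibitor wells. Reactions contained 25 nM NS2B-NS3 complex and 1.5 microM substrate in 10 mM Tris-HCl pH 8.0.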

[3] = ZIKV-mCherry secondary qHTS for Zika virus inhibitors (AID 1347158); note: top concentration of the series differs between compounds
Method in brief: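 Compounds were tested in Vero monkey kidney cells infected with recombinant mCherry-expressing Zika virus at MOI 1 for 48-72 h at 37 °C. Fixed cells were nuclear-stained and imaged, and infection rate was taken as the fraction of mCherry-positive cells.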

[4] = Confirmatory screen NINDS Rhodamine qHTS for Zika virus inhibitors (AID 1347161); note: nearly all actives have a fitted effect of over 60% in size; note: potency is the fitted concentration of half-maximal effect;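 for activity change, negative = inhibition: purified Zika NS2B-NS3 protease with linked NS2B cofactor domain and Rhodamine110 peptide substrate; plate controls were no-inhibitor control for no effect and no-enzyme control for full effect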
Method in brief: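 Percent inhibition, normalized to uninhibited and enzyme-free controls, is fitted to a 4-parameter Hill equation. Fluorescence change comes from a 15-min cleavage of 1.5 microM bis-peptide Rhodamine110 substrate by 25 nM linked NS2B-NS3 at room temperature.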

[5] = tested on: Zika virus NS2B-NS3 protease (linked); assay: 384 well plate NINDS AMC confirmatory qHTS for Zika virus inhibitors (AID 1347163); note: nearly all actives have a fitted effect of over 50% in size; note: potency is the fitted concentration of half-maximal effect;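 for activity change, negative = inhibition: linked protease at 5 30 or 60 nM final depending on run; fluorescence of AMC released from Ac-VKTGKR-AMC peptide cleaved by the protease; top concentration of the series differs between compounds; 0% = no-inhibitor control and -100% = no-enzyme control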
Method in brief: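 Fluorescence at 355/460 nm was read after 25 minutes of cleavage of 30 microM Ac-VKTGKR-AMC at room temperature, in the dark. Before substrate addition, compounds (up to 1 mM final) sat ~15 minutes with 5, 30 or 60 nM linked protease. Signals were normalized to no-enzyme and no-inhibitor wells.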

[6] = tested on: Zika virus NS2B-NS3 protease (linked construct); assay: 384 well plate NINDS Rhodamine confirmatory qHTS for Zika virus inhibitors (AID 1347164);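 note: fluorescence from protease cleavage of Ac-LKRR-rhodamine 110 substrate; potency is the fitted concentration of half-maximal effect; nearly all actives have a fitted effect of over 65% in size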
Method in brief: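 Enzyme (final 5/30/60 nM) + cpd (DMSO), ~15 min; add Ac-LKRR-Rd 10 microM final; 25 min RT, dark; FI ex 485/em 538; normalized to no-enzyme, no-inhibitor ctrls; aprotinin intraplate ctrl.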

[7] = Tertiary RLuc qRT-PCR qHTS assay for Zika virus inhibitors (AID 1347169); note: top concentration of the series differs between compounds; % is set by controls: 0 for no effect and ±100 for the full control effect; nearly all actives have a fitted effect of over 55% in size
Method in brief: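 Vero, 1,000 cells/well, o/n 37 C; cpd pinned in DMSO; ZIKV-RLuc Cambodian, MOI 1-2, 48-72 h 37 C; live-cell RLuc substrate, lum read at 1-1.5 h.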

[8] = target: Cytochrome P450 3A4 (Homo sapiens) (UniProt P08684); assay: qHTS Assay for Inhibitors and Substrates of Cytochrome P450 3A4 (AID 884); note: % is set by controls: 0 for no effect and ±100 for the full control effect; nearly all actives have a fitted effect of over 50% in size
Cytochrome P450 3A4 (Homo sapiens), sequence (P08684 whole entry, looked up): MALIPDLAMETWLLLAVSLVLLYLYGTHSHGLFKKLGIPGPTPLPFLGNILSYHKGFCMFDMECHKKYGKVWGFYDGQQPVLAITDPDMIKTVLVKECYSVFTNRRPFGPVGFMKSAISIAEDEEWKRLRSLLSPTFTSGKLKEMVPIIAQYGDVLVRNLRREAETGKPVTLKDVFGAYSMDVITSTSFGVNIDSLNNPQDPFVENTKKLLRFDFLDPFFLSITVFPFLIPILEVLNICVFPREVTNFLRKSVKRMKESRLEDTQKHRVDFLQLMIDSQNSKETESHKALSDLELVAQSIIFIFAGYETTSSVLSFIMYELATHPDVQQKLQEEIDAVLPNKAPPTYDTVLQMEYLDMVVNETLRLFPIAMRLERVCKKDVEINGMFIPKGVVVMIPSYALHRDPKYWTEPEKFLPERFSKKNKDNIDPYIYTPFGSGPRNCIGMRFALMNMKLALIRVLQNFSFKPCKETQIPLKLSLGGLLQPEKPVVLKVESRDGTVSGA
Method in brief: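 Luminescent readout of luciferin produced by CYP3A4 (20 nM) dealkylation of Luciferin-PPXE, 25 uM (its KM). NADPH-driven reaction ran 60 min at RT after 10 min compound preincubation; data scaled to 57 uM ketoconazole as 100% inhibition.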

[9] = Confirmation and Secondary Assay for Modulators of Hemoglobin Beta Chain Splicing at IVS2 654 locus (AID 910); note: % of control where 0% means no effect
Method in brief: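 HeLa cells stably carrying EGFP interrupted by mutant beta-globin IVS2-654 intron (CMV-driven) were treated with compound for 2 days at 37C; corrected splicing was scored as total peak GFP intensity per well (488 nm excitation, 500-520 nm emission).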

[10] = Confirmation and Secondary Assay for Modulators of Hemoglobin Beta Chain Splicing at IVS2 705 locus (AID 930);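 note: HeLa cells stably expressing the EGFP-705 splicing reporter; GFP fluorescence per well restored by corrected splicing of the IVS2-705 intron in EGFP; % of control where 0% means no effect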
Method in brief: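 Read-out: total peak GFP fluorescence per well (488 nm excitation, 500-520 nm emission) by laser-scanning cytometry. Cells: HeLa EGFP-705 splicing reporter, 2 days compound exposure in Optimem/2% FCS.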

[11] = qHTS Assay for Lipid Storage Modulators (AID 1519; calls by dose curve; for activity change, negative = inhibition: % is set by controls: 0 for no effect and ±100 for the full control effect); conditions: Drosophila S3 cells, BODIPY lipid droplet/cell ratio, laser cytometry, cells loaded with oleic acid
Method in brief: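 Cells seeded at 5,000 per well were treated with compounds over a concentration series and loaded with oleic acid (400 uM, as added). Lipid droplet fluorescence (488 nm excitation, 500-530 nm channel) was read by laser-scanning cytometry and normalized to 20 uM Triacsin C.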

[12] = target: Ubiquitin carboxyl-terminal hydrolase 1 (Homo sapiens) (UniProt O94782); assay: Inhibitors of USP1/UAF1: Pilot qHTS (AID 504865); note: potency is the fitted concentration of half-maximal effect; nearly all actives have a fitted effect of over 35% in size
Ubiquitin carboxyl-terminal hydrolase 1 (Homo sapiens), sequence (O94782 whole entry, looked up): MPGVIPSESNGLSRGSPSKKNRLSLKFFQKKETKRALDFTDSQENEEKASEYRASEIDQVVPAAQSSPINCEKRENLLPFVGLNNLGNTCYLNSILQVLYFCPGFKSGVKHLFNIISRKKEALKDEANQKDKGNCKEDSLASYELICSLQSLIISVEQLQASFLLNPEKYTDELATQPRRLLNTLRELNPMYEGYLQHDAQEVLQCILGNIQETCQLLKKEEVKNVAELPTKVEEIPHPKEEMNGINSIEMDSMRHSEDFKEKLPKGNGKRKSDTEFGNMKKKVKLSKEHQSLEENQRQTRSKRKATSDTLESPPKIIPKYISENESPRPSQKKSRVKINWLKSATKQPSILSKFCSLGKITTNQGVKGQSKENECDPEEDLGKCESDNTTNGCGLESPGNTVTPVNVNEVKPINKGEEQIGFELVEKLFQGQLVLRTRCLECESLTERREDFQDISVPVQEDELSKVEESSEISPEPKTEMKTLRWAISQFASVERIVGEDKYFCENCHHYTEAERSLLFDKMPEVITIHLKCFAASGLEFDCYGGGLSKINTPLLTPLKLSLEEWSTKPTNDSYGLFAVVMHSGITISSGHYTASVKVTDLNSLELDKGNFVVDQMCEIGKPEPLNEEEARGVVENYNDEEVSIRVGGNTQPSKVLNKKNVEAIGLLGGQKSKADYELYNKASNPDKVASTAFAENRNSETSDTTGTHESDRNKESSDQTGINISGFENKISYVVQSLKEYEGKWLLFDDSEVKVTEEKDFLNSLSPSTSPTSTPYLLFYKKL
Method in brief: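 In 50mM HEPES pH 7.8 containing 0.5mM EDTA, 1mM TCEP, 0.1 mg/ml BSA and 0.01% Tween-20, 1nM USP1/UAF1 is exposed to compound for 15 min, then Ub-Rho (150nM final) is added and fluorescence is read over time.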

[13] = tested on: Zika virus NS2B-NS3 protease (unlinked complex); assay: Confirmatory screen GU AMC qHTS for Zika virus inhibitors (AID 1347153); note: nearly all actives have a fitted effect of over 70% in size;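 for Potency: enzyme at 25 nM with substrate at 10 µM below its Km of 18.3 µM; potency is the fitted concentration of half-maximal effect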;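 for activity, negative = inhibition: percent inhibition with 0% = no inhibitor control and 100% = no enzyme control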
Method in brief: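 Noncovalent NS2B hydrophilic domain/NS3 protease complex (25 nM) in 10 mM Tris-HCl pH 8.0, 0.01% Tween 20 was preincubated 15 min at room temperature with compounds. Then 10 µM AMC substrate (Km 18.3 µM) was added; fluorescence was read over 15 min and fitted to a 4-parameter Hill equation.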

[14] = tested on: Zika virus NS2B-NS3 protease; assay: Primary screen GU AMC qHTS for Zika virus inhibitors (AID 1347154); note: nearly all actives have a fitted effect of over 70% in size; note: potency is the fitted concentration of half-maximal effect;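 for activity change, negative = inhibition: 0% = no-inhibitor control and -100% = no-enzyme control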
Method in brief: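 Unlinked Zika NS2B hydrophilic domain/NS3 protease domain noncovalent complex (25 nM final) in 10 mM Tris-HCl pH 8.0, 0.01% Tween 20, with AMC peptide substrate. Fluorescence (ex 340, em 450 nm) change over 15 min, room temperature; percent inhibition fitted to 4-parameter Hill equation.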

[15] = Vero cells viability qHTS for Zika virus inhibitors (AID 1347167); note: % is set by controls: 0 for no effect and ±100 for the full control effect
Method in brief: (§1)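 To flag cytotoxic protease inhibitors, viability is measured by ATP-dependent luminescence (CellTiter Glo) after cells attached overnight receive compound for 24 to 48 hours in DMEM with 4% FBS.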

[16] = HepG2 cells viability qHTS for Zika virus inhibitors (AID 1347168); note: % is set by controls: 0 for no effect and ±100 for the full control effect
Method in brief: as §1

[17] = Primary qHTS for small molecule stabilizers of the endoplasmic reticulum resident proteome: Secreted ER Calcium Modulated Protein (SERCaMP) assay (AID 1508630); note: % is set by controls: 0 for no effect and ±100 for the full control effect
Method in brief: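 The SH-SY5Y reporter protocol was run at 3 concentrations up to 38.3 uM (primary) or 11 concentrations (follow-up): 16 h compound, 100 nM thapsigargin for 4 h, then extracellular luciferase luminescence.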

[18] = tested on: Zika virus NS2B-NS3 protease (linked construct); assay: Confirmatory screen NINDS AMC qHTS for Zika virus inhibitors (AID 1347152); note: nearly all actives have a fitted effect of over 70% in size; note: potency is the fitted concentration of half-maximal effect;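 for activity change, negative = inhibition: AMC fluorescence gain from cleaved Bz-Nle-KRR-AMC substrate over 15 min; top concentration of the series differs between compounds; 0% = no-inhibitor control and -100% = no-enzyme control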
Method in brief: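 Enzyme (1 nM, linked construct) was preincubated with compound for 15 minutes at room temperature in 10 mM Tris-HCl pH 8.0 with 0.01% Tween 20. Bz-Nle-Lys-Arg-Arg-AMC was then added to 10 microM, and AMC fluorescence was recorded immediately and after 15 minutes.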

O=C(O)c1ccc(C2Nc3ccccc3-c3nnc(SCc4ccc(Cl)cc4)nc3O2)cc1 (stereo not given)
active: Potency [2] 20 µM | Potency [4] 15.8 µM | Potency [5] 316 µM | Potency [6] 89.1 µM
inactive: Potency [1] | Potency [3] | Potency [7]

Cc1ccc(C(=O)Nc2ccc(C(=O)OCc3cc(=O)n4nc(C5CC5)sc4n3)cc2)cc1
inactive: Potency [1] | Potency [2]

O=C(OC1Cc2c(O)cc(O)cc2OC1c1cc(O)c(O)c(O)c1-c1c(C2Oc3cc(O)cc(O)c3CC2O)cc(O)c(O)c1O)c1cc(O)c(O)c(O)c1 (stereo not given)
inactive: Potency [8] | outcome [9] | outcome [10] | activity change, negative = inhibition ([11]; at 57.5 µM (top of the series)) 6.85% | Potency [3] | Potency [7]
26.1%: max response ([11]; measured here: lipid channel max response)
active: Potency [12] 44.7 µM | Potency [1] 17.5 µM | Potency [13] 44.1 µM | Potency [5] 22.4 µM | Potency [6] 17.8 µM
18.1%: max response ([11]; measured here: cell count channel max response)

CC1(C(=O)O)NCCc2cc(O)c(O)cc21 (stereo not given)
active: Potency [1] 24.1 µM | Potency [14] 10.6 µM | Potency [4] 27.8 µM
inactive: Potency [5] | Potency [15] | Potency [16] | Potency [7] | Potency [17]

COc1ccc(-c2nc3cc(F)ccc3s2)cc1OC
active: Potency [1] 3.43 µM
inactive: activity, negative = inhibition [13] -4.14% [at 5.51 µM] | activity change, negative = inhibition [4] -16.8% [at 12.7 µM] | activity change, negative = cytotoxicity [15] -2.06% [at 4.93 µM] | activity change, negative = cytotoxicity [16] 0.919% [at 4.93 µM] | Potency [7]

Nc1cc(N)c(N=Nc2ccc(S(=O)(=O)Nc3nccs3)cc2)cc1N=Nc1ccc(S(=O)(=O)Nc2nccs2)cc1
inactive: Potency [7]
active: Potency [1] 39.8 µM | Potency [18] 12.6 µM | Potency [4] 3.55 µM | Potency [5] 63.1 µM | Potency [6] 20 µM

O=C(O)c1ccc(-c2ccc(C(F)(F)F)cc2)cc1
inactive: Potency [1] | Potency [18] | Potency [13] | Potency [7]

Cc1ccc2nc(-c3ccc(N=Nc4cc(S(=O)(=O)O)c5ccccc5c4O)cc3)sc2c1S(=O)(=O)O
active: Potency [1] 59.1 µM | Potency [2] 3.16 µM | Potency [4] 2.82 µM | Potency [6] 15.8 µM
inactive: Potency [3] | Potency [5] | Potency [7]

O=C(Nc1ccccc1)c1ccc2c(O)c(S(=O)(=O)c3ccc(Cl)cc3)c(=O)[nH]c2c1
inactive: Potency [1] | Potency [3] | Potency [7]
active: Potency [2] 22.4 µM | Potency [4] 14.1 µM | Potency [5] 398 µM

Clc1ccc(-c2nn3c(COc4cccc(OCc5nnc6sc(-c7ccc(Cl)cc7)nn56)c4)nnc3s2)cc1
inactive: Potency [1] | Potency [7]
active: Potency [18] 50.1 µM | Potency [4] 20 µM | Potency [5] 12.6 µM

Cc1cc(=O)c2c(O)c3c(O)cc(O)c4c5c(O)cc(O)c6c(O)c7c(=O)cc(C)c8c1c2c(c34)c(c65)c78
inactive: Potency [1] | Potency [14] | Potency [2] | Potency [4] | Potency [7] | Potency [17]
